The values below come from the supplement of paper PMC7380943.

Assay [1] has as its system CLZ3 (HCA2 human fibroblast dual HR-NHEJ reporter). Description: NHEJ repair efficiency (GFP+ cells) relative to control (log10 fold); higher = more non-homologous end joining. The following applies: 5 µM; doxycycline 0.5 ug/mL.
Assay [2] shares this test system. Description: HR repair efficiency (tdTomato+ cells) relative to control (log10 fold); higher = more homologous recombination. The following applies: 5 µM; doxycycline 0.5 ug/mL.
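For HR repair efficiency (tdTomato+ cells) relative to control in this document: compound given one day before doxycycline, which switches on I-SceI endonuclease expression to create double-strand breaks within the integrated reporter.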
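For NHEJ repair efficiency (GFP+ cells) relative to control in this document: compound given one day ahead of doxycycline, which switches on I-SceI endonuclease to cut the chromosomally integrated reporter and create DSBs.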

On to `CC(C)(O[C@@H]1O[C@H](CO)[C@@H](O)[C@H](O)[C@H]1O)[C@H]1Cc2cc3ccc(=O)oc3cc2O1` [Nodakenin], for which, in assay [1], the “NHEJ repair efficiency (log10)” value is -0.0969. Also, the “HR repair efficiency (log10)” value in assay [2] turned out to be 0.0112.

On to `C/C1=C/CC[C@H](C)C(=O)C[C@@H](C(C)C)C(=O)C1` [Curdione], for which the “NHEJ repair efficiency (log10)” value in assay [1] is -0.0258. Also, the “HR repair efficiency (log10)” value in assay [2] came to 0.0177.

Take `COc1cc(C(=O)OCCCCNC(=N)N)cc(OC)c1O` [Leonurine]: the “NHEJ repair efficiency (log10)” value in assay [1] was -0.042. Besides, the “HR repair efficiency (log10)” value in assay [2] amounted to 0.0155.

`CC1(C)CC[C@]2(C(=O)O)CCC3=C([C@@H](CCl)C[C@@H]4[C@@]5(C)C[C@H](O)[C@H](O)[C@@](C)(C(=O)O)[C@@H]5CC[C@@]34C)[C@@H]2C1` [Tenuigenin]: in assay [1], the “NHEJ repair efficiency (log10)” value worked out at 0.0402. Moreover, the “HR repair efficiency (log10)” value in assay [2] was 0.0517.

As to `CC(C)=CCC[C@](C)(O[C@@H]1O[C@H](CO)[C@@H](O)[C@H](O)[C@H]1O)[C@H]1CC[C@]2(C)[C@@H]1[C@H](O)C[C@@H]1[C@@]3(C)CC[C@H](O)C(C)(C)[C@@H]3[C@@H](O[C@@H]3O[C@H](CO)[C@@H](O)[C@H](O)[C@H]3O[C@@H]3O[C@@H](C)[C@H](O)[C@@H](O)[C@H]3O)C[C@]12C` [Ginsenoside Re], the “NHEJ repair efficiency (log10)” value in assay [1] is -0.152. Also, the “HR repair efficiency (log10)” value in assay [2] is -0.0179.

For `C[C@H]1O[C@H](OC[C@H]2O[C@@H](Oc3c(-c4ccc(O)cc4)oc4cc(O)cc(O)c4c3=O)[C@H](O)[C@@H](O)[C@@H]2O)[C@@H](O)[C@@H](O)[C@@H]1O` [Kaempferol-3-O-Rutinoside], the “NHEJ repair efficiency (log10)” value in assay [1] is 0.0149. For the same compound, the “HR repair efficiency (log10)” value in assay [2] was -0.078.

In the case of `C[C@@H]1O[C@@H](O[C@H]2C(=O)c3c(O)cc(O)cc3O[C@@H]2c2ccc(O)c(O)c2)[C@H](O)[C@H](O)[C@H]1O` [Astilbin], the “NHEJ repair efficiency (log10)” value in assay [1] amounted to 0.0148. Also, in assay [2], the “HR repair efficiency (log10)” value worked out at 0.109.

In the case of `O=c1cc(-c2ccc(O)c(-c3c(O)cc(O)c4c(=O)cc(-c5ccc(O)cc5)oc34)c2)oc2cc(O)cc(O)c12` [Amentoflavone], in assay [1], the “NHEJ repair efficiency (log10)” value was determined as 0.0928. Also, the “HR repair efficiency (log10)” value in assay [2] turned out to be 0.0831.

Consider `COc1cc(C2Oc3cc([C@H]4Oc5cc(O)cc(O)c5C(=O)[C@@H]4O)ccc3OC2CO)ccc1O` (stereo partly specified) [Silybin (Silymarin)], for which the “NHEJ repair efficiency (log10)” value in assay [1] turned out to be 0.131. The “HR repair efficiency (log10)” value in assay [2] came to 0.183.

For the compound `Oc1cc(O)cc(/C=C/c2ccc(O)c(O)c2)c1` [Piceatannol], the “NHEJ repair efficiency (log10)” value in assay [1] turned out to be 0.0759. Further, the “HR repair efficiency (log10)” value in assay [2] was 0.0923.

In the case of `CCCCCCC[C@H](O)CC(=O)CCc1ccc(O)c(OC)c1` [8-Gingerol], in assay [1], the “NHEJ repair efficiency (log10)” value turned out to be 0.00172. Also, the “HR repair efficiency (log10)” value in assay [2] worked out at 0.0341.

On to `O=c1oc2c(O)c(O)cc3c(=O)oc4c(O)c(O)cc1c4c23` [Ellagic Acid], for which the “NHEJ repair efficiency (log10)” value in assay [1] was -0.0512. In assay [2], the “HR repair efficiency (log10)” value is -0.174.

In the case of `COc1cc([C@H]2OC[C@H]3[C@@H]2CO[C@H]3c2ccc(OC)c(OC)c2)ccc1O` [Phillygenin], in assay [1], the “NHEJ repair efficiency (log10)” value was found to be 0.129. In assay [2], the “HR repair efficiency (log10)” value came to 0.116.

On to `CC(C)=CCC[C@](C)(O[C@@H]1O[C@H](CO[C@@H]2O[C@H](CO)[C@@H](O)[C@H](O)[C@H]2O)[C@@H](O)[C@H](O)[C@H]1O)[C@H]1CC[C@]2(C)[C@@H]1[C@H](O)C[C@@H]1[C@@]3(C)CC[C@H](O[C@@H]4O[C@H](CO)[C@@H](O)[C@H](O)[C@H]4O)C(C)(C)[C@@H]3CC[C@]12C` [Gypenoside Xvii], for which the “NHEJ repair efficiency (log10)” value in assay [1] was 0.0522. Also, the “HR repair efficiency (log10)” value in assay [2] is 0.00706.

For the compound `C=CC1=C(C)/C(=C/c2[nH]c(Cc3[nH]c(/C=C4\NC(=O)C(C)=C4C=C)c(C)c3CCC(=O)O)c(CCC(=O)O)c2C)NC1=O` [Bilirubin], in assay [1], the “NHEJ repair efficiency (log10)” value was -0.0874. For the same compound, the “HR repair efficiency (log10)” value in assay [2] was -0.0828.

With `O=C(O)c1cc(O)c(O)c(O)c1` [Gallic acid], the “NHEJ repair efficiency (log10)” value in assay [1] turned out to be 0.0481. Moreover, the “HR repair efficiency (log10)” value in assay [2] is -0.11.

Turning to `O=C1c2c(O)cccc2C([C@@H]2O[C@H](CO)[C@@H](O)[C@H](O)[C@H]2O)c2cc(CO)cc(O)c21` (stereo partly specified) [Barbaloin], in assay [1], the “NHEJ repair efficiency (log10)” value is 0.0217. Besides, the “HR repair efficiency (log10)” value in assay [2] stood at 0.119.

For `CO[C@]1(CC[C@H](C)CO[C@@H]2O[C@H](CO)[C@@H](O)[C@H](O)[C@H]2O)O[C@H]2C[C@H]3[C@@H]4CC[C@@H]5C[C@@H](O[C@@H]6O[C@H](CO)[C@H](O)[C@H](O)[C@H]6O[C@@H]6O[C@H](CO)[C@@H](O)[C@H](O)[C@H]6O)CC[C@]5(C)[C@H]4CC[C@]3(C)[C@H]2[C@@H]1C` [Anemarsaponin E], the “NHEJ repair efficiency (log10)” value in assay [1] was found to be 0.0103. In addition, the “HR repair efficiency (log10)” value in assay [2] is -0.0664.

Regarding `COc1cc(O)c2c(=O)c3c(O[C@@H]4O[C@H](CO)[C@@H](O)[C@H](O)[C@H]4O)ccc(O)c3oc2c1` [Swertianolin], the “NHEJ repair efficiency (log10)” value in assay [1] amounted to 0.00276. For the same compound, the “HR repair efficiency (log10)” value in assay [2] was 0.201.

For `COc1cc2ccc(=O)oc2c(OC)c1O` [Isofraxidin], in assay [1], the “NHEJ repair efficiency (log10)” value was -0.0516. For the same compound, the “HR repair efficiency (log10)” value in assay [2] is -0.153.

For `OC[C@H]1O[C@H](OC[C@H]2O[C@@H](O[C@@H]3OC=C[C@H]4[C@H](O)[C@@H]5O[C@]5(CO)[C@@H]34)[C@H](O)[C@@H](O)[C@@H]2O)[C@H](O)[C@@H](O)[C@H]1O` [Rehmannioside A], in assay [1], the “NHEJ repair efficiency (log10)” value amounted to 0.0412. Besides, the “HR repair efficiency (log10)” value in assay [2] was -0.0566.

With `O=C1OC2(c3ccccc3Oc3ccccc32)c2ccccc21` [Fluoran], the “NHEJ repair efficiency (log10)” value in assay [1] was found to be 0.0054. Besides, the “HR repair efficiency (log10)” value in assay [2] was found to be 0.0374.

Take `O=c1cc(-c2ccc(O)cc2)oc2c([C@@H]3O[C@H](CO)[C@@H](O)[C@H](O)[C@H]3O)c(O)c([C@@H]3OC[C@H](O)[C@H](O)[C@H]3O)c(O)c12` [Isoschaftoside]: in assay [1], the “NHEJ repair efficiency (log10)” value is -0.0804. Besides, the “HR repair efficiency (log10)” value in assay [2] turned out to be 0.0575.
